# This excerpt belongs to a sample that is enriched for the strongest signals.
# B1: SUN4 (Saccharomyces cerevisiae), P53616 (protein)
# chain: MGSSHHHHHHSSGLVPRGSHNGSIYGDLADFSGPYEKFEDGTIPCGQFPSGQGVIPISWLDEGGWSGVENTDTSTGGSCKEGSYCSYACQPGMSKTQWPSDQPSDGRSIGGLLCKDGYLYRSNTDTDYLCEWGVDAAYVVSELSNDVAICRTDYPGTENMVIPTYVQAGDSLPLTVVDQDTYYTWQGLKTSAQYYVNNAGISVEDACVWGSSSSGVGNWAPLNFGAGSSDGVAYLSLIPNPNNGNALNFNVKIVAADDSSTVNGECIYENGSFSGGSDGCTVSVTAGKAKFVLYN
# Key:
# Test in all cases: glycan array binding signal (z-score within array); higher = stronger binding
# Conditions in all cases: glycan notation: IUPAC condensed, linker removed
# [1] = molecular target: Gal(b1-4)GlcNAc(b1-3)Gal(b1-4)GlcNAc(b1-3)Gal(b1-4)GlcNAc(b1-2)Man(a1-3)[Gal(b1-4)GlcNAc(b1-3)Gal(b1-4)GlcNAc(b1-3)Gal(b1-4)GlcNAc(b1-2)Man(a1-6)]Man(b1-4)GlcNAc(b1-4)[Fuc(a1-6)]GlcNAc
# Summary of the method: (§1)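 Columns mapping to the same glycan were averaged after glycan names were converted to IUPAC-condensed notation. The data come from 3228 arrays in the Consortium for Functional Glycomics database, limited to those with an available protein sequence. Binding is reported as a within-array Z-score averaged across arrays of one protein sequence and across linkers.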
# [2] = molecular target: Gal(b1-4)GlcNAc(b1-3)[Gal(b1-4)GlcNAc(b1-6)]Gal(b1-4)GlcNAc
# Summary of the method: as §1
# [3] = molecular target: Gal3S6S(b1-4)GlcNAc
# Summary of the method: as §1
# [4] = molecular target: GalNAc(a1-3)GalNAc(b1-3)Gal(a1-4)Gal(b1-4)Glc
# Summary of the method: as §1
# [5] = molecular target: GalNAc(b1-4)GlcNAc(b1-2)Man(a1-3)[GalNAc(b1-4)GlcNAc(b1-2)Man(a1-6)]Man(b1-4)GlcNAc(b1-4)GlcNAc
# Summary of the method: as §1
# [6] = molecular target: GalNAc(b1-4)GlcNAc(b1-3)GalNAc(b1-4)GlcNAc
# Summary of the method: as §1
# [7] = molecular target: GalNAc(b1-4)GlcNAc6S
# Summary of the method: as §1
# [8] = molecular target: GalNAc3S(b1-4)GlcNAc
# Summary of the method: as §1
# [9] = molecular target: GlcA(b1-3)GlcNAc
# Summary of the method: as §1
# [10] = molecular target: GlcNAc(a1-3)Gal(b1-4)GlcNAc
# Summary of the method: as §1
# [11] = molecular target: GlcNAc(b1-2)Gal(b1-3)GalNAc
# Summary of the method: as §1
# [12] = molecular target: GlcNAc(b1-2)Man(a1-3)[GlcNAc(b1-4)][GlcNAc(b1-2)Man(a1-6)]Man(b1-4)GlcNAc(b1-4)[Fuc(a1-6)]GlcNAc
# Summary of the method: as §1
# [13] = molecular target: GlcNAc(b1-3)Gal(b1-4)GlcNAc(b1-3)Gal(b1-4)GlcNAc
# Summary of the method: as §1
# [14] = molecular target: GlcNAc(b1-3)Gal(b1-4)GlcNAc(b1-3)Gal(b1-4)GlcNAc(b1-2)Man(a1-3)[GlcNAc(b1-3)Gal(b1-4)GlcNAc(b1-3)Gal(b1-4)GlcNAc(b1-2)Man(a1-6)]Man(b1-4)GlcNAc(b1-4)GlcNAc
# Summary of the method: as §1
# [15] = molecular target: GlcNAc(b1-3)Gal(b1-4)GlcNAc(b1-3)Gal(b1-4)GlcNAc(b1-2)[GlcNAc(b1-3)Gal(b1-4)GlcNAc(b1-3)Gal(b1-4)GlcNAc(b1-6)]Man(a1-6)[GlcNAc(b1-3)Gal(b1-4)GlcNAc(b1-3)Gal(b1-4)GlcNAc(b1-2)Man(a1-3)]Man(b1-4)GlcNAc(b1-4)[Fuc(a1-6)]GlcNAc
# Summary of the method: as §1
# [16] = molecular target: GlcNAc(b1-3)Gal(b1-4)GlcNAc(b1-3)Gal(b1-4)GlcNAc(b1-3)Gal(b1-4)GlcNAc(b1-2)[GlcNAc(b1-3)Gal(b1-4)GlcNAc(b1-3)Gal(b1-4)GlcNAc(b1-3)Gal(b1-4)GlcNAc(b1-6)]Man(a1-6)[GlcNAc(b1-3)Gal(b1-4)GlcNAc(b1-3)Gal(b1-4)GlcNAc(b1-3)Gal(b1-4)GlcNAc(b1-2)Man(a1-3)]Man(b1-4)GlcNAc(b1-4)[Fuc(a1-6)]GlcNAc
# Summary of the method: as §1
# [17] = molecular target: Neu5Ac(a2-3)Gal(b1-3)GalNAc(b1-3)Gal(a1-4)Gal(b1-4)Glc
# Summary of the method: as §1
# [18] = molecular target: Neu5Ac(a2-3)Gal(b1-4)GlcNAc(b1-2)[Neu5Ac(a2-3)Gal(b1-4)GlcNAc(b1-6)]Man(a1-6)[Neu5Ac(a2-3)Gal(b1-4)GlcNAc(b1-2)Man(a1-3)][GlcNAc(b1-4)]Man(b1-4)GlcNAc(b1-4)GlcNAc
# Summary of the method: as §1
# [19] = molecular target: Neu5Ac(a2-3)Gal(b1-4)GlcNAc(b1-3)Gal(b1-3)GlcNAc
# Summary of the method: as §1
# [20] = molecular target: Neu5Ac(a2-3)Gal(b1-4)[Fuc(a1-3)]GlcNAc
# Summary of the method: as §1
# [21] = molecular target: Neu5Ac(a2-3)Gal(b1-4)[Fuc(a1-3)]GlcNAc(b1-3)GalNAc
# Summary of the method: as §1
# [22] = molecular target: Neu5Ac(a2-6)Gal(b1-4)GlcNAc(b1-2)Man(a1-3)Man(b1-4)GlcNAc(b1-4)GlcNAc
# Summary of the method: as §1
# [23] = molecular target: Neu5Ac(a2-6)Gal(b1-4)GlcNAc(b1-2)Man(a1-3)[GlcNAc(b1-4)][Neu5Ac(a2-6)Gal(b1-4)GlcNAc(b1-2)Man(a1-6)]Man(b1-4)GlcNAc(b1-4)GlcNAc
# Summary of the method: as §1
# [24] = molecular target: Neu5Ac(a2-6)Gal(b1-4)GlcNAc(b1-2)Man(a1-3)[Neu5Ac(a2-6)Gal(b1-4)GlcNAc(b1-2)Man(a1-6)]Man(b1-4)GlcNAc(b1-4)GlcNAc
# Summary of the method: as §1
# [25] = molecular target: Neu5Ac(a2-6)Gal(b1-4)GlcNAc(b1-2)Man(a1-3)[Neu5Ac(a2-6)Gal(b1-4)GlcNAc(b1-2)Man(a1-6)]Man(b1-4)GlcNAc(b1-4)[Fuc(a1-6)]GlcNAc
# Summary of the method: as §1
# [26] = molecular target: Neu5Ac(b2-6)Gal(b1-4)GlcNAc
# Summary of the method: as §1
# [27] = molecular target: Neu5Gc(a2-6)Gal(b1-4)GlcNAc
# Summary of the method: as §1
# [28] = molecular target: Neu5Gc(a2-8)Neu5Gc(a2-3)Gal(b1-4)GlcNAc
# Summary of the method: as §1
binder,measurement,setting,value
B1,glycan array binding signal (z-score),[1],2.9
same,glycan array binding signal (z-score),[2],-1.28
same,glycan array binding signal (z-score),[3],2.2
same,glycan array binding signal (z-score),[4],-0.199
same,glycan array binding signal (z-score),[5],4.51
same,glycan array binding signal (z-score),[6],-0.309
same,glycan array binding signal (z-score),[7],0.149
same,glycan array binding signal (z-score),[8],1.87
same,glycan array binding signal (z-score),[9],-0.127
same,glycan array binding signal (z-score),[10],0.414
same,glycan array binding signal (z-score),[11],0.963
same,glycan array binding signal (z-score),[12],-0.555
same,glycan array binding signal (z-score),[13],0.244
same,glycan array binding signal (z-score),[14],0.121
same,glycan array binding signal (z-score),[15],1.97
same,glycan array binding signal (z-score),[16],1.86
same,glycan array binding signal (z-score),[17],0.263
same,glycan array binding signal (z-score),[18],-0.391
same,glycan array binding signal (z-score),[19],-0.71
same,glycan array binding signal (z-score),[20],-0.661
same,glycan array binding signal (z-score),[21],1.91
same,glycan array binding signal (z-score),[22],-0.036
same,glycan array binding signal (z-score),[23],0.646
same,glycan array binding signal (z-score),[24],0.023
same,glycan array binding signal (z-score),[25],0.827
same,glycan array binding signal (z-score),[26],-0.182
same,glycan array binding signal (z-score),[27],-0.424
same,glycan array binding signal (z-score),[28],-0.415
